This note sets out measurements from ChEMBL document CHEMBL1961873, “Compounds: GSK PKIS; Assays: Nanosyn kinase panel” (2012).

The target of test [1] is Leukocyte tyrosine kinase receptor (Homo sapiens) (UniProt P29376). The note with it: at 1 µM.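 Note: each value is the mean inhibition of LTK.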
The target of test [2] is Tyrosine-protein kinase Lyn (Homo sapiens) (UniProt P07948). The note with it: at 0.1 µM.
For test [3] the target is unchanged. As to conditions: at 1 µM.
Test [4] has the same target. The note with it: at 0.1 µM. The source holds these as a separate data set.
Test [5] shares this target. As to conditions: at 1 µM. The source holds these as a separate data set.
In test [6] the target is T1, Tyrosine-protein kinase Mer (Homo sapiens) (UniProt Q12866).
T1 sequence (whole entry): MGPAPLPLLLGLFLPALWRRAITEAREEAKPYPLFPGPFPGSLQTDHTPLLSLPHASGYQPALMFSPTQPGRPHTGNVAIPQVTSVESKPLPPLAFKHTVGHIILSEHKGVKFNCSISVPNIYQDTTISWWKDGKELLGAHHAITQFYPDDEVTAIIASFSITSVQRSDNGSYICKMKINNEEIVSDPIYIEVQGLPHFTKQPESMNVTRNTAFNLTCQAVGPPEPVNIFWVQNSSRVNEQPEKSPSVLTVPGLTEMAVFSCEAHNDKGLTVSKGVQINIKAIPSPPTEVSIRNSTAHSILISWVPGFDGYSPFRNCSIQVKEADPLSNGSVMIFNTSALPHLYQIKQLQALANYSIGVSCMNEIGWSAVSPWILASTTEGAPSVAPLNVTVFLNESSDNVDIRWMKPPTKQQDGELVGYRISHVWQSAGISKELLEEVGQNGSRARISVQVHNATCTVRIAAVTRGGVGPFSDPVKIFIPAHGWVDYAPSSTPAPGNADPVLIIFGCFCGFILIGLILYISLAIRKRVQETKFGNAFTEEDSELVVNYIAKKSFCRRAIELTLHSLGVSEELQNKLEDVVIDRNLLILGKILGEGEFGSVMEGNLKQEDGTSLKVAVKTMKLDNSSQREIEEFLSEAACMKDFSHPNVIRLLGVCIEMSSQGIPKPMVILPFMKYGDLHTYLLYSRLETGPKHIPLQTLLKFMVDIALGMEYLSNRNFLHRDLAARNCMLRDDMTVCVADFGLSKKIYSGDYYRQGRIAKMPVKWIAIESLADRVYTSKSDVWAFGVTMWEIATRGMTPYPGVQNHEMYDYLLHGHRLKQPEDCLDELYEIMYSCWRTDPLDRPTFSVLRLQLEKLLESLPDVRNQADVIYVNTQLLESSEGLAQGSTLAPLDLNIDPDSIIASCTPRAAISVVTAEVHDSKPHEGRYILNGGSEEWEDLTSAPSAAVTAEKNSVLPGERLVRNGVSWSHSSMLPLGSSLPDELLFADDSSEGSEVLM
The note with it: at 0.1 µM.

In test [7] the target is T1, Tyrosine-protein kinase Mer (Homo sapiens). The note with it: at 1 µM.
The target of test [8] is Hepatocyte growth factor receptor (Homo sapiens) (UniProt P08581). As to conditions: at 0.1 µM.
Test [9] shares this target. As to conditions: at 1 µM.
The target of test [10] is T2, Muscle, skeletal receptor tyrosine-protein kinase (Homo sapiens) (UniProt O15146).
T2 sequence (whole entry): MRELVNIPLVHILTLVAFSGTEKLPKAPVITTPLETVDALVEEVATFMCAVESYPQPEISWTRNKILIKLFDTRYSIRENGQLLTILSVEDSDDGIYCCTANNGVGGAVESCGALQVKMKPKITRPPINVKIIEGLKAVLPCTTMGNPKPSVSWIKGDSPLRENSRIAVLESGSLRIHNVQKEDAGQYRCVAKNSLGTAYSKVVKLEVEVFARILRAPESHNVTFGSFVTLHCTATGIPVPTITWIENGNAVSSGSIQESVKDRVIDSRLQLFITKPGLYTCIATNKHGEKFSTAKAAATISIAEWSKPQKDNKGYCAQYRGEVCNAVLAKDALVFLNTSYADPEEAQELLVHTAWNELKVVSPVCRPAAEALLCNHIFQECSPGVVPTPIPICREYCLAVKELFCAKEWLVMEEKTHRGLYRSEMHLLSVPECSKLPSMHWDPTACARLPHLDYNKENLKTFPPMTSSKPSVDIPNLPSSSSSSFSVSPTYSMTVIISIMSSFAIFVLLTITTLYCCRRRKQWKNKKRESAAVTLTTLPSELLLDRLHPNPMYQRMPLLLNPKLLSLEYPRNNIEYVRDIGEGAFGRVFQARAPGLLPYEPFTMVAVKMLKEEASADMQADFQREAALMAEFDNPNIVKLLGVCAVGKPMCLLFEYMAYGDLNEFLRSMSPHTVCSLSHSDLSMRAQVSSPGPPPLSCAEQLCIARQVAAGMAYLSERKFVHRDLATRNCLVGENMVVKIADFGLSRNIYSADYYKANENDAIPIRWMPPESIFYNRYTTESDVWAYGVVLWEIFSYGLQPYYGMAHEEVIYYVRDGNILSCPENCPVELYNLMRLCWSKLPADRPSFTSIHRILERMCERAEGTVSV
As to conditions: at 0.1 µM.

For test [11], the target named is T2, Muscle, skeletal receptor tyrosine-protein kinase (Homo sapiens). As to conditions: at 1 µM.
Test [12] has as its target Platelet-derived growth factor receptor alpha (Homo sapiens) (UniProt P16234). The note with it: at 0.1 µM.
Test [13] has the same target. As to conditions: at 1 µM.
In test [14] the test system is Platelet-derived growth factor receptor alpha (Homo sapiens), P16234 [D842V]. The note with it: at 0.1 µM.
The test system is the same in test [15]. The note with it: at 1 µM.
Test [16] deals with Platelet-derived growth factor receptor alpha (Homo sapiens), P16234 [T674I]. As to conditions: at 0.1 µM.
For test [17] the test system is unchanged. The note with it: at 1 µM.
The subject of test [18] is Platelet-derived growth factor receptor alpha (Homo sapiens), P16234 [V561D]. As to conditions: at 0.1 µM.
Test [19] has the same test system. The note with it: at 1 µM.
Test [20] concerns the target Platelet-derived growth factor receptor beta (Homo sapiens) (UniProt P09619). The note with it: at 0.1 µM.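 Note: reported value is the mean percent inhibition of the kinase.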

Platelet-derived growth factor receptor alpha (Homo sapiens), P16234 [T674I], sequence (P16234 whole entry T674I): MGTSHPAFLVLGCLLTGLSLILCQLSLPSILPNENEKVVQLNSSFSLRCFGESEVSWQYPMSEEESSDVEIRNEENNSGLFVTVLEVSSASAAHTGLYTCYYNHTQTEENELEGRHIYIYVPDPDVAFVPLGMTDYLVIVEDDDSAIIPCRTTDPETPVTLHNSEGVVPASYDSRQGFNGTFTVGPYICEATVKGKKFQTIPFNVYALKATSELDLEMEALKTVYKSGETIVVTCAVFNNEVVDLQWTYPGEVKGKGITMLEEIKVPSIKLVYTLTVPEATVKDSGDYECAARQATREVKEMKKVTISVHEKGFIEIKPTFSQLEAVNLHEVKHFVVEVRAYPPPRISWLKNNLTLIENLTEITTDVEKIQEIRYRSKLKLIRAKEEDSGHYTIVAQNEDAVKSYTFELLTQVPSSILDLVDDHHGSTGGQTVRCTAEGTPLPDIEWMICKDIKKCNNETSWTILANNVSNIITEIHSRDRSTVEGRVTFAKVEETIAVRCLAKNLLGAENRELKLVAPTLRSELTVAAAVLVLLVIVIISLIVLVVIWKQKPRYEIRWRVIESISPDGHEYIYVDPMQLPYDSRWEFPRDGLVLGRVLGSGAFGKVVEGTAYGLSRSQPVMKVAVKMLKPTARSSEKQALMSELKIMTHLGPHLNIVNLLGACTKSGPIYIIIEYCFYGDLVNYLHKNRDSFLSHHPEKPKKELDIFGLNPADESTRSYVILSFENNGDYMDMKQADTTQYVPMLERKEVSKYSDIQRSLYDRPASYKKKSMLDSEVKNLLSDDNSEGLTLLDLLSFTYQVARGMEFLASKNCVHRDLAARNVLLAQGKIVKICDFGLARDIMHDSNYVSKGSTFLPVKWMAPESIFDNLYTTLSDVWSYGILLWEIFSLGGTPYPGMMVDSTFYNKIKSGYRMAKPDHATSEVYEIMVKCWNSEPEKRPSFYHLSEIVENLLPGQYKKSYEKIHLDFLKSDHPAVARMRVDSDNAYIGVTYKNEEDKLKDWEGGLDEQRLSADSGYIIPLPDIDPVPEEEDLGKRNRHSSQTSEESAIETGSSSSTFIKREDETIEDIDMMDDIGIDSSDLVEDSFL
Tyrosine-protein kinase Lyn (Homo sapiens), sequence (P07948 2-512 limits assumed): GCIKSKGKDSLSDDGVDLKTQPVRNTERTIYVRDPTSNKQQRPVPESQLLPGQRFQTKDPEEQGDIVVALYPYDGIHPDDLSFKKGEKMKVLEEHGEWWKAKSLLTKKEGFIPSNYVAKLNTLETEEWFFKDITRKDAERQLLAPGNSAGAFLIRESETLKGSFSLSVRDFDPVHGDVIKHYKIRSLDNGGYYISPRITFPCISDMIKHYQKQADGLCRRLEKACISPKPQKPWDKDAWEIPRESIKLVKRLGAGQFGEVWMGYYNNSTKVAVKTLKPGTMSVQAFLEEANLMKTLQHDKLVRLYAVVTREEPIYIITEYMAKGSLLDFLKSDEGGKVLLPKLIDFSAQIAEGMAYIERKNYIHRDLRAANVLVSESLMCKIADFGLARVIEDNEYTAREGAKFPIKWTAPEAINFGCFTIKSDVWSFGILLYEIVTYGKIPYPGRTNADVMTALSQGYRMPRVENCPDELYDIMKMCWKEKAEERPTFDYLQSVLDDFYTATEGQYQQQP
Platelet-derived growth factor receptor alpha (Homo sapiens), P16234 [V561D], sequence (P16234 whole entry V561D): as the sequence (P16234 whole entry T674I) above, with V561D, I674T counted along it
Platelet-derived growth factor receptor alpha (Homo sapiens), sequence (P16234 whole entry): as the sequence (P16234 whole entry T674I) above, with I674T counted along it
Platelet-derived growth factor receptor alpha (Homo sapiens), P16234 [D842V], sequence (P16234 whole entry D842V): as the sequence (P16234 whole entry T674I) above, with I674T, D842V counted along it

For `ON=C1CCc2cc(-c3nc(C4CCNCC4)[nH]c3-c3ccncc3)ccc21`, the inhibition in test [1] was 1.88%; in test [2] it was 0.17%; in [3], 2.43%; in test [4], -0.33%; in test [5], 0.99%; in [6], -0.13%. For the same molecule, the inhibition in test [7] was 2.76%; in [8] it was 0.32%; in test [9], 4.34%; in [10], -1.09%; in test [11], 1.9%; in test [12], 2.97%. For the same molecule, the inhibition in [13] is 10.5%; in [14], 2.44%; in [15], 6.66%; in [16], 1%; in test [17], 0.52%; in test [18], 1.54%. For the same molecule, the inhibition stood at 6.14% in test [19] and 4.22% in [20].

With `Cc1cc(Cl)cc2c1NC(=O)C2=NNc1ccc(S(N)(=O)=O)cc1`, the inhibition is 2.25% in [1]; 3.74% in test [2]; 4.11% in test [3]; 2.32% in [4]; 4.84% in test [5]; 0.38% in test [6]. Also, the inhibition in test [7] is 0.48%; in test [8] it was -0.26%; in test [9], 5.08%; in [10], 2.21%; in test [11] it was 0.5%; in test [12], 5.26%. The inhibition in [13] is 20.5%; in [14], 4.17%; in test [15], 9.86%; in test [16] it was 6.4%; in test [17], 9.82%; in test [18] it was 9.46%. For the same molecule, the inhibition was 25.8% in test [19] and 2.83% in test [20].

Take `Nc1nccc(-c2c(-c3ccc(F)cc3)ncn2CCCN2CCOCC2)n1`: the inhibition worked out at 2.3% in test [1]; 5.23% in [2]; 9.61% in test [3]; 2.71% in test [4]; 5.84% in test [5]; 0.72% in test [6]. Besides, the inhibition in test [7] was determined as 2.2%; in [8], 3.68%; in test [9] it was 5.4%; in test [10], 0.89%; in test [11] it was 3.99%; in [12], 4.62%. Moreover, the inhibition in [13] amounted to 14.7%; in test [14], 1.96%; in test [15] it was 6.03%; in test [16] it was 6.08%; in [17], 7.81%; in test [18], 3.07%. Also, the inhibition in test [19] was 8.56%; in [20], 3.65%.

On to `CN(C)C(=O)O[C@H]1CN[C@H](C#Cc2cc3ncnc(Nc4ccc(OCc5cccc(F)c5)c(Cl)c4)c3s2)C1`, for which the inhibition was 3.95% in test [1]; 3.87% in test [2]; 4.57% in test [3]; 1.48% in [4]; 3.94% in [5]; 0.43% in test [6]. In addition, the inhibition amounted to 3.05% in [7]; 1.84% in test [8]; 6.26% in test [9]; 2.98% in [10]; 3.36% in test [11]; 6.77% in test [12]. In addition, the inhibition in test [13] turned out to be 11.1%; in [14], 3.09%; in test [15] it was 1.15%; in test [16] it was 5.6%; in test [17], 4.48%; in [18], 4.17%. In addition, the values for the inhibition in [19] and in [20] were 7.24% and 2.18%, respectively.

Take `NS(=O)(=O)c1ccc(Nc2cc(-c3cccc(O)c3)n[nH]2)cc1`: the inhibition in test [1] came to 3.32%; in test [2], 6.83%; in test [3] it was 8.1%; in test [4] it was 3.6%; in test [5] it was 3.96%; in test [6], 0.91%. Besides, the inhibition in [7] stood at 6.51%; in test [8], 5.16%; in test [9] it was 2.36%; in [10], 4.32%; in test [11], 12.9%; in test [12] it was 16.7%. The inhibition in [13] was 40.4%; in test [14], 4.21%; in test [15], 13.8%; in test [16], 12.8%; in test [17], 6.05%; in test [18] it was 17.7%. For the same molecule, the inhibition was 49% in test [19] and 9.08% in test [20].

Regarding `CCCN1CCCC(c2ccc(Nc3nc(Nc4cc(F)ccc4C(N)=O)c4cc[nH]c4n3)c(OC)c2)C1` (stereo not given), the inhibition amounted to 95.5% in test [1]; 7.48% in test [2]; 7.83% in test [3]; 3.89% in [4]; 4.64% in test [5]; 3.05% in test [6]. Further, the inhibition in test [7] came to 14.1%; in test [8], 2.96%; in test [9] it was 20.6%; in test [10], 3.6%; in [11], 12.2%; in [12], 10.1%. In addition, the inhibition in test [13] came out at 38.3%; in test [14] it was 8.12%; in [15], 39.9%; in test [16] it was 5.49%; in test [17] it was 8.24%; in [18] it was 6.86%. Also, the inhibition came out at 33.1% in [19] and 6.16% in [20].

As usually defined, the inhibition is the relative decrease from the control value, in per cent.
